A short description of experiment [1]: qHTS assay to identify small molecule agonists of the RXR signaling pathway - cell viability counter screen (AID 1159529). Also: nearly all actives have a fitted effect of over 50% in size. Also: potency is read from the fitted curve at half-maximal effect. A digest of the protocol:
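Viability read-out for the RXR-alpha agonist qHTS: luminescent CellTiter-Glo signal after 30 min at RT. HEK 293T bla reporter cells, 2% charcoal-stripped FBS, 16 hr compound incubation; tetraoctyl ammonium bromide as cytotoxic control.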

Experiment [2] in a line: qHTS assay to identify small molecule antagonists of the retinoid acid receptor (RAR) signaling pathway - cell viability counter screen (AID 1159551). Also: nearly all actives have a fitted effect of over 35% in size. Also: potency is read from the fitted curve at half-maximal effect. The method, boiled down:
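Measured by luminescent ATP detection, viability reflects C3RL4 cells treated 6 h at 37 C with test chemicals in the presence of 1 uM (final) retinol.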
A general note: qHTS replaces the single test concentration by a dilution series.

Experiment [3] can be described thus: qHTS assay to identify small molecule agonists of the retinoic acid receptor (RAR) signaling pathway (AID 1159553). The method, boiled down:
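6 hr compound exposure (DMSO vehicle) of overnight-plated C3RL4 RARE-luc cells at 37 C; luminescence quantified after 30 min RT with luciferase reagent.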

Experiment [4] addresses Luciferin 4-monooxygenase (Photinus pyralis) (UniProt P08659). Briefly: qHTS assay to identify small molecule inhibitors of firefly luciferase (AID 1224835). Also: nearly all actives have a fitted effect of over 25% in size. Also: potency is read from the fitted curve at half-maximal effect. A digest of the protocol:
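Inhibition of purified Photinus luciferase is measured by luminescence. Substrate levels (D-luciferin, ATP) sit at their KM values. Each compound is tested in a concentration series.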

Experiment [5] concerns the target Nuclear receptor subfamily 1 group I member 3 (Homo sapiens) (UniProt Q14994). Nature of the experiment: qHTS assay to identify small molecule antagonists of the constitutive androstane receptor (CAR) signaling pathway (AID 1224838).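 Also: HepG2 cells stably expressing hCAR with CYP2B6 luciferase reporter stimulated by CITCO; nearly all actives have a fitted effect of over 40% in size.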 Also: potency is read from the fitted curve at half-maximal effect. A digest of the protocol:
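Human hepatoma HepG2 cells expressing hCAR and a CYP2B6 promoter (2.2 kb) luciferase construct; compound titration (15 points) with 50 nM CITCO final, 24 h at 37 C/5% CO2; luminescence via ONE-Glo after 30 min at room temperature.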

Experiment [6] is described as follows: qHTS assay to identify small molecule antagonists of the estrogen related receptor signaling pathway with the pleiotropic PPARgamma coactivator (PGC) from Tox21 10K library - cell viability counter screen (AID 1224840; active = well fitted cell-killing curve with a large enough effect in the repeat runs, not every such curve was filed as active; also: nearly all actives have a fitted effect of over 40% in size; also: potency is read from the fitted curve at half-maximal effect). The method, boiled down: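 Seeded PGC/ERR cells (2,000/well, 6 h, 37 C/5% CO2) get compound by pin tool; 17.5 h incubation at 37 C; CellTiter-Fluor added, 30 min, fluorescence measured.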

The nature of experiment [7]: qHTS assay to identify small molecule antagonists of the estrogen related receptor signaling pathway with the pleiotropic PPARgamma coactivator (PGC) from Tox21 10K library (AID 1224841; call rule not given here; also: actives are mostly falling curves and most rising ones were filed inactive; nearly all actives have a fitted effect of over 50% in size; also: potency is read from the fitted curve at half-maximal effect). A digest of the protocol:
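Test chemicals dissolved in DMSO were applied to pre-incubated (6 h) PGC/ERR cells at 2,000 cells/well for an 18 h, 37 C treatment; reporter luminescence was then read using One-Glo.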

Experiment [8] is described as follows: qHTS assay to identify small molecule agonists of the estrogen related receptor signaling pathway with the pleiotropic PPARgamma coactivator (PGC) from Tox21 10K library (AID 1224842). Also: nearly all actives have a fitted effect of over 15% in size. The method, boiled down: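 Luminescence from One-Glo (30 min, room temperature) measured after PGC/ERR cells had 18 h at 37 C with pinned compound (23 nL in DMSO). Cells had been seeded at 2,000 per well and pre-incubated 6 h.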

Experiment [9] has as its target Thyrotropin receptor (Homo sapiens) (UniProt P16473). Nature of the experiment: qHTS assay to identify small molecule agonists of the thyroid stimulating hormone receptor (TSHR) signaling pathway (AID 1224843; calls by dose curve; also: nearly all actives have a fitted effect of over 45% in size; also: potency is read from the fitted curve at half-maximal effect). The method, boiled down:
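Agonist activity read as cAMP rise via d2/cryptate HTRF competition, 1 h room-temperature detection, in HEK293 cells expressing TSHR. Fifteen-point titrations, each run in triplicate, with a 30 min room-temperature incubation beforehand.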

Experiment [10] in a line: qHTS assay to identify small molecule antagonists of the retinoic acid receptor (RAR) signaling pathway (AID 1159552; also: nearly all actives have a fitted effect of over 50% in size; also: potency is read from the fitted curve at half-maximal effect). A digest of the protocol:
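Using a RARE-driven luciferase construct in C3RL4 cells, retinol at 1 uM final provided the agonist stimulus while compounds were co-applied. After 6 hours at 37 C, luminescence was recorded to flag inhibitors of retinol signaling.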

Experiment [11] in a line: qHTS assay to identify small molecule antagonists of the constitutive androstane receptor (CAR) signaling pathway - cell viability counter screen (AID 1224837). Also: nearly all actives have a fitted effect of over 45% in size. Also: potency is read from the fitted curve at half-maximal effect. A digest of the protocol:
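To flag cytotoxic false antagonists, HepG2 hCAR/CYP2B6-2.2kb cells were treated 23 hr with 15-concentration compound series and 50 nM CITCO at 37 C/5% CO2; CellTiter-Fluor fluorescence was the measured end point.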

The nature of experiment [12]: qHTS assay to identify small molecule antagonists of the estrogen related receptor (ERR) signaling pathway - cell viability counter screen (AID 1224818). Also: series mostly up to about 46 µM. A digest of the protocol: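 Compounds dissolved in DMSO were applied to ERR cells seeded at 2,000 per well 6 h earlier. Cell viability followed 17.5 h later via 30-min CellTiter-Fluor fluorescence.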
Experiment [13] is described as follows: qHTS assay to identify small molecule antagonists of the estrogen related receptor signaling pathway with the pleiotropic PPARgamma coactivator (PGC) cell viability counter screen (AID 1224822; also: series mostly up to about 46 µM). A digest of the protocol: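 Counter screen for cell viability: PGC/ERR cells, 6 h pre-incubation after plating, 17.5 h compound exposure at 37 C, fluorescence from CellTiter-Fluor after 30 min.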

A short description of experiment [14]: qHTS assay to identify small molecule antagonists of the estrogen related receptor (ERR) signaling pathway from Tox21 library - cell viability counter screen (AID 1224834). Also: nearly all actives have a fitted effect of over 30% in size. Also: potency is read from the fitted curve at half-maximal effect. The method, boiled down: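 Seeded ERR cells were rested 6 h at 37 C/5% CO2 before compounds, positive and negative controls or DMSO were added. Incubation continued for 17.5 h, and viability was then quantified by CellTiter-Fluor fluorescence.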

A short description of experiment [15]: qHTS assay to identify small molecule agonists of the constitutive androstane receptor (CAR) signaling pathway - cell viability counter screen (AID 1224836). Also: nearly all actives have a fitted effect of over 45% in size. Also: potency is read from the fitted curve at half-maximal effect. A digest of the protocol:
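Multiplexed viability check: HepG2-CYP2B6-hCAR cells, 15-point compound dosing, 0.75 uM PK11195 final, 23 h at 37 C, CellTiter-Fluor fluorescence.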

Experiment [16] addresses Nuclear receptor subfamily 1 group I member 3 (Homo sapiens) (UniProt Q14994). Briefly: qHTS assay to identify small molecule agonists of the constitutive androstane receptor (CAR) signaling pathway (AID 1224839).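 Also: HepG2 cells stably carrying human CAR and a CYP2B6 luciferase reporter; series mostly up to about 92 µM; nearly all actives have a fitted effect of over 15% in size.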 The method, boiled down: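 Using human hepatoma HepG2 cells engineered with hCAR and a CYP2B6-2.2kb reporter, 15-concentration compound series were incubated 24 h alongside PK11195 at 0.75 uM final, with luminescence quantified afterwards.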

SMILES strings stand for the structures. Several values for one entry are separate records, joined by “and”; a condition that tells them apart may be missing. Identical values can stand only once. Records with an inconclusive call do not appear. Activity calls are given as the source filed them. Unless noted, calls follow the shape of the dose curve; as a rule, active = well fitted curve in the direction sought with a large enough effect in the repeat runs; inconclusive = weak or mixed curves; inactive = no such curve, though single readings can be large; an effect the other way counts as inactive or inconclusive.

Chain of Thyrotropin receptor (Homo sapiens) (P16473 whole entry, looked up): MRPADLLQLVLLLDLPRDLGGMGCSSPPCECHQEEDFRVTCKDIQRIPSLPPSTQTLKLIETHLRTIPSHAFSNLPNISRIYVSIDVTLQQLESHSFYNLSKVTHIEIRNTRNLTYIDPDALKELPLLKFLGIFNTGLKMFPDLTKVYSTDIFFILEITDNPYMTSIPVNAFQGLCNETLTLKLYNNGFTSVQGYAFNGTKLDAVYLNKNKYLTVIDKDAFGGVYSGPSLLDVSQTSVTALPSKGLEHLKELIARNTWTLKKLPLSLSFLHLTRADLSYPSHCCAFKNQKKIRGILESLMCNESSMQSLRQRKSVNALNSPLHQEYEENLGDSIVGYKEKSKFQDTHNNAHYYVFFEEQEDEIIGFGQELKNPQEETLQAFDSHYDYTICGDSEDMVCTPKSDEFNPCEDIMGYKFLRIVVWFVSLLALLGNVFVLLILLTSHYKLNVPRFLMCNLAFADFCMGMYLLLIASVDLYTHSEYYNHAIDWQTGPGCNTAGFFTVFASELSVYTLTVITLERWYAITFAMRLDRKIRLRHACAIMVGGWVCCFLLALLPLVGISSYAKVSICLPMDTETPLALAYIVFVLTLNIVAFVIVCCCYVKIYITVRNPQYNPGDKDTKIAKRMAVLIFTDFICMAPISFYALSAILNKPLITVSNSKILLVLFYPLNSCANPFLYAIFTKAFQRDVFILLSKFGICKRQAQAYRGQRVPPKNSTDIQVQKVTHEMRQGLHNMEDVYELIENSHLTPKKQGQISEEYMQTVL
Chain of Nuclear receptor subfamily 1 group I member 3 (Homo sapiens) (Q14994 whole entry, looked up): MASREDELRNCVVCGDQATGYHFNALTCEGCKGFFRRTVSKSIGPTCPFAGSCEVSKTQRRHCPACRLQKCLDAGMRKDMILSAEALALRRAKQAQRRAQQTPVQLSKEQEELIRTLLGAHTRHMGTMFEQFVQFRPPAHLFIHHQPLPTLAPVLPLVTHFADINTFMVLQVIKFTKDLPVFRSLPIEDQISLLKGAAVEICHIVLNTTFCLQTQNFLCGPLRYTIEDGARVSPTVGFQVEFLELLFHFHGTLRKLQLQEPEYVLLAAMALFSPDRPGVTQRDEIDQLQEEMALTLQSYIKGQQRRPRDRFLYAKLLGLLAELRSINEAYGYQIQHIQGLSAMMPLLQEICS
Chain of Luciferin 4-monooxygenase (Photinus pyralis) (P08659 whole entry, looked up): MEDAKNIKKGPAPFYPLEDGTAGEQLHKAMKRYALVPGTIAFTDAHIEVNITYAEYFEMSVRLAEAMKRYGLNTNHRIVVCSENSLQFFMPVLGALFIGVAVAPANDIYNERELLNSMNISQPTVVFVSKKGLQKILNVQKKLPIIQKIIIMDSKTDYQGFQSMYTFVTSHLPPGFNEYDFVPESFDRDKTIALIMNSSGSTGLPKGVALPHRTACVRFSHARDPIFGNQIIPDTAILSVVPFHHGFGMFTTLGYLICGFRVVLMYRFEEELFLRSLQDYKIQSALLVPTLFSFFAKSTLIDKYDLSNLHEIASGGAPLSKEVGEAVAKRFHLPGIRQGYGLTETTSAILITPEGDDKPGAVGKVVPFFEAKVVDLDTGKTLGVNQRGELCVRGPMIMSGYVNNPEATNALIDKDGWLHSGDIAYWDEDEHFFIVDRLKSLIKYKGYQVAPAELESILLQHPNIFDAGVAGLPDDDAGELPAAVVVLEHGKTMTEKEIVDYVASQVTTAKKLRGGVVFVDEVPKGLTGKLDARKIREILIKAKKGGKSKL

In the case of `COC(=O)C(C)N(C(=O)c1ccco1)c1c(C)cccc1C` (stereo unspecified), the Potency entry in experiment [1], in experiment [2], in experiment [3], in experiment [4], in [5] and in [6] was “inactive” each time. Besides, the Potency result in [7], in [8] and in experiment [9] was “inactive” throughout.
For `CCN(CC)CCc1c[nH]c2ccccc12`, the Potency result in experiment [1], in experiment [2], in [10], in experiment [4], in [11] and in [6] was “inactive” throughout.
In the case of `S=C=NCCc1ccccc1`, the Potency entry in experiment [1], in experiment [2], in experiment [10], in [5], in experiment [6] and in experiment [9] was “inactive” each time. In [4], the Potency was 40 µM (active).
As for `CCCCC(CC)COC(=O)c1ccccc1C(=O)OCC(CC)CCCC` (stereo unspecified), the Potency result in experiment [1], in [2], in experiment [3], in experiment [12], in experiment [13] and in experiment [14] was “inactive” each time. In addition, the Potency result in [4], in experiment [15], in experiment [5] and in experiment [6] was “inactive” in each case. Besides, the Potency in [9] is 3.86 µM (active).
In the case of `CC(C)N(C(=O)SC/C(Cl)=C/Cl)C(C)C`, the Potency result in [1], in experiment [2], in [3], in [14], in [4] and in [5] was “inactive” in each case. The Potency entry in experiment [16] and in [6] was “inactive” in each case. Moreover, in experiment [9], the Potency was 17.3 µM (active).
For `CCOC(=O)Cc1ccccc1`, the Potency result in [1], in [2], in experiment [10], in [14], in experiment [4] and in experiment [15] was “inactive” in each case. Further, the Potency result in experiment [5], in experiment [16], in experiment [6] and in [9] was “inactive” throughout.
Turning to `CC[N+]1(CC)CCC(OC(=O)C(O)(c2ccccc2)c2ccccc2)C1` (stereo unspecified), the Potency result in experiment [1], in experiment [2], in experiment [3], in experiment [14], in experiment [4] and in [11] was “inactive” throughout. Further, the Potency result in experiment [5], in experiment [16], in experiment [6] and in [9] was “inactive” each time.
As for `Cc1ccc([N+](=O)[O-])[c]2c1[O][Hg]2`, the Potency in [1] was 3.01 µM (active); in [2] it was 6.68 µM (active); in experiment [10] it was 1.5 µM (active); in [14], 5.31 µM (active); in [4] it was 17.4 µM (active); in [15], 9.44 µM (active). The Potency was 9.44 µM (active) in experiment [5] and 5.96 µM (active) in experiment [6].
With `[O]=[Cr](=[O])([OH])[O][Cr](=[O])(=[O])[OH]`, the Potency was 0.0027 µM (active) in experiment [1]; 17.4 µM (active) and 27.3 µM (active) in experiment [2]; 13.8 µM (active) and 24.3 µM (active) in experiment [14]; 15.5 µM (active) and 15.3 µM (active) in [15]; 11 µM (active) and 9.67 µM (active) in [11]; 3.85 µM (active) in experiment [6]. The Potency result in experiment [3] and in [4] was “inactive” throughout.
Take `N#CCCl`: in experiment [1], the Potency was 9.08 µM (active). Besides, the Potency entry in [2], in experiment [3], in experiment [4], in experiment [15], in experiment [11] and in [5] was “inactive” throughout. For the same molecule, the Potency entry in [16], in experiment [6] and in [9] was “inactive” throughout.
With `c1cc[n+]2c(c1)-c1cccc[n+]1CC2`, the Potency result in experiment [1], in experiment [2], in experiment [3], in experiment [14], in [4] and in [5] was “inactive” in each case. In experiment [6], the Potency entry is “inactive”.
`CCCCCON=O`: the Potency result in experiment [1], in experiment [2], in experiment [3], in experiment [14], in experiment [4] and in experiment [11] was “inactive” each time. Further, the Potency entry in experiment [5], in experiment [16], in [6] and in [8] was “inactive” in each case. Also, the Potency in experiment [7] is 30.7 µM (active).

The record behind these values is PubChem BioAssay (Tox21).
